Test results: PubChem BioAssay
Several values for one entry are separate records, joined by “and”; a condition that tells them apart may be missing. Equal entries are not always repeated.

Columns and labels:
[1] = tested on: Botulinum neurotoxin type F light chain protease (Clostridium botulinum); experiment: Botulinum neurotoxin type F light chain protease inhibition, multiplex microsphere flow cytometry, validation set (AID 588459); settings: multiplex microsphere protease substrate cleavage assay, at 10 µM, active compounds read high
[2] = biological target: Botulinum neurotoxin type A (Clostridium botulinum) (UniProt P0DPI0); experiment: BoNT/A light chain protease inhibitors, biochemical, multiplex microsphere flow cytometry, validation set (AID 588460); settings: at 10 µM, active compounds read high
[3] = biological target: Lethal factor (Bacillus anthracis) (UniProt P15917); experiment: Lethal factor protease inhibitors, Bacillus anthracis, multiplex microsphere cleavage assay, validation set (AID 588461); settings: flow cytometry, at 10 µM, active compounds read high

Measured: inhibition

C[C@]12CCC(=O)C=C1CC[C@@H]1[C@@H]2CC[C@@]2(C)[C@H]1CC[C@]2(O)C(=O)CO
inactive: [1] 1.3% | [2] -1.2% | [3] -1.7%

COc1ccc2nc(S(=O)Cc3ncc(C)c(OC)c3C)[nH]c2c1 (configuration not stated)
inactive: [1] 4.3% | [2] 1.7% | [3] 5%

COc1cc2nc(N3CCN(C(=O)C4CCCO4)CC3)nc(N)c2cc1OC (configuration not stated)
inactive: [1] 3.3% and 1.5% | [2] 0% | [3] -5.7% and -7.8%

Cn1c2ccc(CC(=O)O)cc2c2cc(CC(=O)O)ccc21
inactive: [1] 2.2% | [2] -0.6% | [3] 7.2%

CCOC(=O)C1=C2c3ccc4ccccc4c3CC(C)(C)N2C(=O)C1=O
inactive: [1] 2.7% | [2] 1.7% | [3] -4.6%

C/C=C/c1ccc(OCCCCN2CC(C)CC(C)C2)c(OC)c1 (configuration not stated)
inactive: [1] 3.1% | [2] -0.5% | [3] -6%

Cc1ccccc1C(OCCN(C)C)c1ccccc1 (configuration not stated)
inactive: [1] 1.2% | [2] 0.7% | [3] 2.5%

OC(COCc1ccccc1)CN1CCN(Cc2ccc3c(c2)OCO3)CC1 (configuration not stated)
inactive: [1] 0.6% | [2] 0.3% | [3] 2.8%

CC1(C)CC(=O)C(C(=O)CCCCC(=O)C2C(=O)CC(C)(C)CC2=O)C(=O)C1
inactive: [1] 1.2% | [2] 0.8% | [3] -5.7%

O=C(O)c1ccc(N2C(=O)/C(=C\c3ccccc3)N=C2c2ccccc2)cc1
inactive: [1] 1% | [2] -1.6% | [3] 4.4%

COc1ccc(Br)cc1C(=O)Nc1ccc(C(=O)O)cc1
inactive: [1] 1% | [2] 1% | [3] -2.2%

CCOC(=O)n1c(=O)oc2ccccc21
inactive: [1] 0.5% | [2] 0.5% | [3] -4%

CC(C)NNC(=O)c1ccncc1
inactive: [1] 1.2% | [2] 1.3% | [3] -7.1%

Cc1ccc2nc(N=C(N)N)nc(C)c2c1
inactive: [1] 3.2% | [2] -0.2% | [3] -12.1%

CCn1cc(C(=O)O)c(=O)c2ccc(C)nc21
inactive: [1] 1.3% | [2] -1.5% | [3] -3.9%

CCN(CC)CCNc1ccc(CO)c2sc3ccccc3c(=O)c12
inactive: [1] 0.5% | [2] -0.5% | [3] -7%

Cc1oc2c(O)c(O)ccc2c(=O)c1-c1ccccc1
inactive: [1] 1.6% | [2] 0.4% | [3] 2%

COCCCN1C(=O)/C(=C\c2cccs2)C(C(=O)OC)=C1C
inactive: [1] -1.3% | [2] -0.8% | [3] 3.3%

COc1ccc(OC)c(-n2c(Cn3c(-c4ccccn4)nc4ccccc43)n[nH]c2=S)c1
inactive: [1] -3.4% | [2] -0.4% | [3] -0.7%

NCCCC(N)(C(=O)O)C(F)F (configuration not stated)
inactive: [1] -3% | [2] 0.5% | [3] -2.1%

Oc1ccc(/C=C/c2cc(O)cc(O)c2)cc1
inactive: [1] -6.7% | [2] -2.2% | [3] 3.7%

Cc1ccc(/C(=C\CN2CCCC2)c2ccccn2)cc1
inactive: [1] -2% | [2] 0.3% | [3] 11.9%

Cc1ccc(Cl)c(OCCCN(C)Cc2ccccc2)c1
inactive: [1] 2.8% | [2] 0.1% | [3] -7.8%

C[C@]12CCC(=O)C=C1CC[C@@H]1[C@@H]2[C@@H](O)C[C@@]2(C)[C@H]1CC[C@]2(O)C(=O)COC(=O)CCC(=O)O
inactive: [1] 1.7% | [2] -2.4% | [3] -8%

O=C(CCCN1CC=C(n2c(=O)[nH]c3ccccc32)CC1)c1ccc(F)cc1
inactive: [1] -1.3% | [2] -1% | [3] -5.4%

COc1ccc(C(=O)Nc2ccccc2C(=O)NC(Cc2c[nH]c3ccccc23)C(=O)O)cc1 (configuration not stated)
inactive: [1] -0.8% | [2] 0.5% | [3] 0%

CC(C)C(=O)Nc1c(O)c2ccccc2[nH]c1=O
inactive: [1] 3.5% | [2] -0.8% | [3] 1.1%

COc1cccc(N2CC(O)=C(c3nc4ccccc4c(=O)[nH]3)C2=N)c1
inactive: [1] -2.2% | [2] -1.1% | [3] -6.2%

Cc1nc(N[C@@H](Cc2c[nH]c3ccccc23)C(=O)O)c2oc3ccccc3c2n1
inactive: [1] 1.3% | [2] -0.2% | [3] -6.5%
